Screening data: PubChem, National Center for Advancing Translational Sciences (NCATS)
A selection: hits, their analogues and other compounds. The true share with any hit is near 6.5%.
Giardia kill: Giardia lamblia killing; 340,000 tested, 0.15% active; Giardia lamblia trophozoite viability; activity change, % at 7.66 µM, hits read low; in the data active = activity change below about -80%; inconclusive = between about -30% and that limit;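 note: parasites exposed to compound for two days anaerobically before the ATP read; % is set by controls: 0 for no effect and ±100 for the full control effect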
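Anaerobic 48 hrs incubation at 37 deg C of 100 trophozoites/well with test compounds; ATPLite 1-Step luminescence, 15-30 min RT, reports cellular ATP as viability.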
HT1080-NT tox: kills 2HG-producing HT-1080-NT fibrosarcoma cells; HT-1080-NT fibrosarcoma viability, CellTiter-Glo ATP luminescence, 48 h; Potency, µM (titrated, usually from 46.1 µM), for the others: top-dose activity, negative = less viability, most hits filed as cytotoxic; 360,000 tested, 1.6% active;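 note: NT is the 2HG producing partner of a matched IDH1 knockdown line; potency is the fitted concentration of half-maximal effect; 0% = DMSO-treated cells and -100% = media-only wells without cells; nearly all actives have a fitted effect of over 55% in size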
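Viability by CellTiter-Glo luminescence after 48 h compound exposure at 37C of HT-1080-NT cells (750/well, RPMI, 5% FBS). % activity scaled between DMSO wells and medium-only wells, then curve-fitted and categorized by curve class.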
TGFb SMAD3 inh: blocks TGF-b signaling; HepG2 CAGA-GFP TGF-b/SMAD3 reporter, GFP fluorescence, 18 h; TGF-beta stimulated, 500 pg/mL final; Potency, µM (doses to about 46.1 µM), without a hit: at the highest dose activity, negative = inhibition, actives largely listed as inhibitors; 410,000 tested, 1.2% active; note: potency is the fitted concentration of half-maximal effect; % is set by controls: 0 for no effect and ±100 for the full control effect; nearly all actives have a fitted effect of over 65% in size
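HEPG2 CAGA-GFP, 1000 cells/well; 2 h settle, 37 C; cpd via pin tool; TGF-b 500 pg/mL final; 18 h, 37 C; GFP imaging ex488/em500-530; %Activity normalised to -TGF-b and +DMSO controls; CRC fit, curve class.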
IL1B secr inh: blocks inflammasome-driven IL-1 beta release; activity change, % at 57.5 µM; AID 743279; THP-1 LPS/ATP IL-1B secretion, AlphaLISA, 16 h; active compounds read low; 360,000 tested, 4.7% active; in the data active = activity change below about -50%; inconclusive = mostly about -30% to -49%; note: % is set by controls: 0 for no effect and ±100 for the full control effect
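Secreted IL-1B measured by AlphaLISA bead assay after 16 h compound exposure of THP-1 cells; compounds (final up to 57.5 uM) added 1 h before LPS (250 ng/mL) and ATP (1.25 mM) stimulation; lower signal means less secretion.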
HT1080 IDH1KD tx: HT-1080 IDH1 knockdown cell toxicity (counter line) | HT-1080 IDH1 knockdown viability, ATP luminescence, 48 h | Potency, µM (titrated, usually from 46.1 µM), for the others: at the highest dose activity, negative = toxicity, actives largely listed as cytotoxic | 360,000 tested, 2% active | AID 686971;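 note: potency is the fitted concentration of half-maximal effect; 0% = DMSO wells and -100% = cell-free medium wells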
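IDH1KD HT-1080 cells, 750/well, RPMI + 5% FBS; compound pinned after 2 h settling; 48 h, 37 °C; CellTiter-Glo luminescence; % activity normalised to DMSO and no-cell wells; curves fitted, classed by r2 and efficacy.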
HepG2 tox: kills HepG2 cells in TGF-b inhibitor counter-screen | HepG2 CAGA-GFP viability, ATP luminescence, 18 h | Potency, µM (highest dose often 46.1 µM), without a hit: top-dose activity change, negative = cytotoxicity, actives largely listed as cytotoxic | 410,000 tested, 0.76% active; note: potency is the fitted concentration of half-maximal effect
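CellTiter-Glo luminescence gave cytotoxicity after 18 hours at 37 degrees C. The cells were HepG2 CAGA-GFP in 1% FBS DMEM, stimulated with 500 pg/mL TGF-beta after compound addition. %Activity was normalised to no-cell wells (complete cell-killing) and DMSO (no toxicity), and curves were fitted and classified.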
* hit, by the source's call; ? = inconclusive; . = not tested or not shown; [ ] = remark or other dose. Unless noted, calls come from the whole dose curve; as a rule, active = well fitted curve in the direction sought with a large enough effect; inconclusive = small, poorly fitted or top-dose-only effect, or another doubt; inactive = no such curve, though single readings can be large; an effect the other way counts as inactive or inconclusive.

SMILES | Giardia kill | HT1080-NT tox | TGFb SMAD3 inh | IL1B secr inh | HT1080 IDH1KD tx | HepG2 tox
COc1ccc(C)cc1Nc1n[n+](-c2ccccc2)c(-c2c(Cl)cccc2Cl)s1 | 8 | ? | ? | 0 | ? | 13µM*
CCCCN(CC)CCCNC(=O)C1c2ccccc2C(=O)N(C)C1c1cn(C)c2ccccc12 (stereo not drawn) | 2 | -15% | 1% | ? | -9% | -26%
COC(=O)c1cc(S(=O)(=O)C(C)C)c(S(C)=O)s1 (stereo not drawn) | 15 | ? | -23% | -100* | -22% | -3%
COc1ccccc1-c1cc(C(F)(F)F)nc(S(=O)(=O)CCCC(=O)NCc2ccc(F)cc2)n1 | 14 | 9.2µM* | ? | -100* | 16µM* | 14µM*
CC1CN(S(=O)(=O)c2ccc(NC(=O)c3ccco3)cc2)CC(C)O1 (stereo not drawn) | -13 | 0% | 1% | -14 | 0% | -2%
CCOC(=O)/C(=C\C=C\c1ccccc1)NC(=O)c1ccccc1 | -7 | -2% | 8% | -90* | -3% | -15%
COc1ccc(NC(=O)N(C)[C@H]2C[C@H]3c4[nH]c5ccccc5c4CCN3C(=O)[C@H]2[C@H](C)O)cc1 | . | -4% | -11% | 1 | -4% | -19%
COc1ccccc1NC(=O)Cc1csc(NC(=S)Nc2ccccc2)n1 | 3 | 3.5µM* | 14µM* | -9 | 3.2µM* | -37%
CC(=O)N(CCc1cccc(C)c1)Cc1cc2ccc(C)cc2[nH]c1=O | 7 | -2% | -3% | ? | 1% | -38%
CC1=Nc2cc(C(=O)NCCc3ccc(Cl)cc3)ccc2Sc2ccc(C)cc21 | . | . | 8.9µM* | . | . | -17%
N#CC1=C(N)NC(SCC(=O)Nc2ccc(Br)cc2)=C(C#N)C12CCCCC2 | -4 | ? | 18µM* | ? | ? | -79%
COc1ccccc1/C=C/c1ccc2ccccc2n1 | . | . | -12% | . | . | -31%
Cc1ccc(C)c(N2CCN(C(=S)Nc3ccc4nc(N5CCOCC5)cc(C)c4c3)CC2)c1 | 16 | -23% | -18% | 0 | -27% | 3%
COc1cccc2[nH]c3c(N4CCC(C)CC4)ncnc3c12 | 6 | -6% | 14% | -52* | -19% | -30%
CN1CCOC(=O)/C1=N/Nc1cc(Cl)ccc1Cl | ? | ? | 7% | 9 | 21µM* | 1%
COc1ccc(NC(=O)COC(=O)/C=C/C(=O)OCC(=O)Nc2ccc(OC)c(Cl)c2)cc1Cl | 5 | ? | ? | -103* | ? | -37%
CCOc1ccc(-c2cccc(NS(=O)(=O)c3ccc(C)s3)c2)nn1 | . | . | -15% | . | . | -21%
COc1cc(CCC(=O)Nc2nnc(C)s2)cc(OC)c1OC | -19 | 6.5µM* | 0% | 22 | 7.3µM* | 5%
O=C1C(C=Nc2ccccc2O)=C(O)c2ccccc21 | 0 | 6.3µM* | -27% | 26 | 6.3µM* | -14%
CCOC(=O)N1CCc2c(sc(NCc3cccs3)c2C(=O)Nc2ccc(OC)cc2OC)C1 | . | . | 10µM* | . | . | -14%
COc1ccc(S(=O)(=O)NNC(=O)Nc2ccc(F)cc2)cc1 | 0 | -2% | -22% | 52 | -2% | -6%
COc1ccc(-c2nc3scc(CCNS(=O)(=O)c4c(C)noc4C)n3n2)cc1 | . | . | -25% | . | . | -8%
COc1cccc(/C=N/NC(=O)c2nnn(-c3nonc3N)c2C(C)C)c1OCc1ccc(F)cc1 | -9 | -22% | ? | -70* | ? | -35%
CCOC(=O)c1c(CSC(=N)N)n(-c2ccc(C)cc2)c2cc(Br)c(OC(C)=O)cc12 | 7 | -13% | 22µM* | -76* | -27% | 11µM*
COc1ccccc1NC(=S)NCCc1c[nH]c2ccccc12 | -12 | -22% | -18% | 0 | -16% | -12%
SMILES | Giardia kill | HT1080-NT tox | TGFb SMAD3 inh | IL1B secr inh | HT1080 IDH1KD tx | HepG2 tox
CCCNC(=O)N1CCN(S(=O)(=O)c2ccc3c(c2)OCCO3)CC1 | -22 | 0% | -10% | 0 | -9% | -10%
COCc1c(C(=O)N/N=C\c2cccs2)nnn1-c1nonc1N | -18 | -4% | 0% | -68* | -7% | -7%
CN1CCN(C(=O)CCCN2C(=O)/C(=C/c3ccc(Cl)cc3)SC2=S)CC1 | -3 | 1%[9.24 µM] | ? | -4 | -13% | -20%
COc1ccc2c(c1)c(CC(=O)Nc1cc(C)cc(C)c1)c(C)n2C(=O)c1ccc(Cl)cc1 | . | . | -1% | . | . | 6%
Cc1cccc(C(=O)N2CCC(c3nc(-c4ccc(S(=O)(=O)N5CCOCC5)cc4)no3)CC2)c1 | 5 | 6% | 4% | -53* | -1% | -3%
CCN=C1NN=C(c2c[nH]c3ccccc23)CS1 | -1 | -24% | 5% | -106* | -16% | -8%
O=C(CN1CCCCCC1)Nc1ccccc1F | 7 | 18% | -6% | -8 | 18% | -8%
O=C(NCCC1CCCCN1S(=O)(=O)c1cccs1)C(=O)Nc1ccccc1 (stereo not drawn) | 3 | -4% | 32% | ? | -16% | 1%
Cc1nc(N2CCOCC2)nc(Oc2ccccc2F)c1[N+](=O)[O-] | -4 | -26% | 35% | -24 | -16% | 2%
CCCCCCCC(=O)NN1CCOCC1 | -5 | 17% | 5% | 0 | 16% | 0%
Cc1ccc(CSCC(=O)Nc2ccc3c(c2)OCO3)cc1 | 1 | 8% | -10% | 5 | 4% | 2%
Cc1ccc2c(C)c(C(=O)NCC(c3ccc(Cl)cc3)N3CCOCC3)oc2c1 (stereo not drawn) | . | . | ? | . | . | -1%
O=C(COc1ccc(Cl)cc1)Nc1nnc(-c2ccc3c(c2)CCCC3)o1 | 10 | 19% | -15% | 15 | 9% | -25%
Cc1ccccc1NC1=NC2(CCCC2)N=C(N)N1 | 8 | 2% | -1% | -4 | 0% | 2%
Cc1ccc2nc(N=C(N)N)nc(C)c2c1 | 7 | ? | ? | 0 | ? | -16%
Cc1[nH]c2ccccc2c1CN1CCC(Cc2ccccc2)CC1 | 1 | ? | ? | -85* | 23µM* | -92%
O=C(Nc1cc(C(F)(F)F)ccc1-n1cncn1)c1ccc([N+](=O)[O-])o1 | ? | 4% | ? | -94* | -6% | -40%
N#Cc1c(N)n(CCc2ccc(F)cc2)c2nc3ccccc3nc12 | 0 | -20% | 0% | -57* | -14% | 11%
O=C(COc1ccccc1Cl)Nc1ccc(NC(=O)c2ccco2)cc1 | -13 | 9% | 6% | -59* | 6% | 1%
CN(C)CCCNc1nc2cc(-c3cnn(Cc4ccccc4)c3)sc2c(=O)n1C | . | 9.2µM* | 21% | -3 | 23µM* | -17%
COC(=O)C1=C(C)NC2=C(C(=O)c3ccccc32)C1c1cccc(OC)c1 (stereo not drawn) | 0 | 13% | 3% | -19 | -1% | -1%
